# Experimental data: PubChem BioAssay (NCATS)
# Where “and” joins values, the source holds several entries; their conditions need not be identical. Equal values may be shown once. Records with an inconclusive call do not appear. Where a call stands in place of a potency, no number is given. Calls of active or inactive are those of the source. Unless noted, calls come from the whole dose curve; as a rule, active = well fitted curve in the direction sought with a large enough effect; inconclusive = small, poorly fitted or top-dose-only effect, or another doubt; inactive = no such curve, though single readings can be large; an effect the other way counts as inactive or inconclusive.
# Legend:
# [1] = qHTS Assay for Lipid Storage Modulators (AID 1519; calls by dose curve); settings: Drosophila S3 cells, BODIPY lipid droplet/cell ratio, laser cytometry, cells loaded with oleic acid
# Summary of the method: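 Cells seeded at 5,000 per well were treated with compounds over a concentration series and loaded with oleic acid (400 uM, as added). Lipid droplet fluorescence (488 nm excitation, 500-530 nm channel) was read by laser-scanning cytometry and normalized to 20 uM Triacsin C.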
# [2] = biological target: DNA repair nuclease/redox regulator APEX1 (Homo sapiens) (UniProt P27695); assay: qHTS Validation Assay for Inhibitors of the Human Apurinic/apyrimidinic Endonuclease 1 (APE1) (AID 1705;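 note: TAMRA fluorescence gain over two minutes as APE1 cuts a quenched THF abasic duplex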); settings: purified APE1 endonuclease activity, fluorescence, titration; series mostly up to 57.1 µM
# DNA repair nuclease/redox regulator APEX1 (Homo sapiens), sequence (P27695 whole entry, looked up): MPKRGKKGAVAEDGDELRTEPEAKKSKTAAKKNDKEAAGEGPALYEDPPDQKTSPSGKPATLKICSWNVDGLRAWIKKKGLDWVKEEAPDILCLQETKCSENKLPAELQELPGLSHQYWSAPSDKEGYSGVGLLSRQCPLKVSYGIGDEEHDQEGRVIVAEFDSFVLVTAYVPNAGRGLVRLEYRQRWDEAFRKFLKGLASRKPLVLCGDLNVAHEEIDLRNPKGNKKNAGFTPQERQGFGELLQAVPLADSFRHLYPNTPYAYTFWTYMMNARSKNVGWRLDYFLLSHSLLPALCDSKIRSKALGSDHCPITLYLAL
# Summary of the method: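 Activity read as rising fluorescence (598 nm emission, 525 nm excitation) from incision of a TAMRA/BHQ-2 duplex carrying a THF abasic site (50 nM). Compound and enzyme sat 15 min at RT before substrate start; signal change between first and third 60-s reads.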
# [3] = Counterscreen for APE1 Inhibitors: Fluorescent Dye Displacement Validation Assay (AID 1707); settings: fluorescent dye displacement from DNA; series mostly up to 57.1 µM
# Summary of the method: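 Loss of Thiazole Orange fluorescence marks promiscuous DNA binders. The dye (250 nM) is mixed with 50 nM abasic-site dsDNA in pH7.5 Tris buffer containing MgCl2, then compounds are added and emission is read once.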
# [4] = qHTS for differential inhibitors of proliferation of Plasmodium falciparum line 7G8 (AID 1815); settings: Plasmodium falciparum 7G8 proliferation inhibition; series mostly up to 28.7 µM;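 note: parasite growth measured after three days of incubation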
# [5] = qHTS for differential inhibitors of proliferation of Plasmodium falciparum line 3D7 (AID 1876);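 note: parasite growth measured after three days of culture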; settings: P. falciparum 3D7 proliferation inhibition; series mostly up to 28.7 µM
# [6] = qHTS for differential inhibitors of proliferation of Plasmodium falciparum line D10 (AID 1877); settings: series mostly up to 28.7 µM;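 note: parasites grown with compound for 72 h before DNA staining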
# [7] = qHTS for differential inhibitors of proliferation of Plasmodium falciparum line Dd2 (AID 1882); settings: Potency: Plasmodium falciparum Dd2 proliferation inhibition; series mostly up to 28.7 µM;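 note: compound exposure of 72 h on infected erythrocytes; nearly all actives have a fitted effect of over 65% in size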
# Summary of the method: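 RBC culture, 0.3% parasitemia / 2.5% Hct final; cpd added by pin tool in DMSO; 72 h, 37 C, 5% CO2; lysis buffer + SYBR Green I, o/n RT dark; FI 485/535; norm. to artemisinin 0.29 uM and DMSO.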
# [8] = qHTS for differential inhibitors of proliferation of Plasmodium falciparum line HB3 (AID 1886); settings: Potency: Plasmodium falciparum HB3 proliferation inhibition; series mostly up to 28.7 µM;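 note: parasites grown with compound for 72 h before SYBR Green readout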
# [9] = qHTS Assay for Modulators of Human Peripheral Myelin Protein 22 (PMP22) Expression/Activity (AID 1967; active = well fitted curve in the direction sought with a large enough effect in the signal ratio; the % refers to the signal ratio); settings: Cell-based PMP22 reporter, dual-color luciferase ratio, 0% = compound-free control cells, mouse Pmp22 promoter in mouse Schwann cells; series mostly up to 115 µM
# Summary of the method: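 Readout is the corrected green/red luminescence ratio after 24 h compound exposure, normalised to untreated cells (0%). Engineered MSC80 mouse Schwann cells express green luciferase from the mouse Pmp22 promoter and red luciferase from EF-alpha as internal control.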
# [10] = biological target: Ferritin light chain (Equus caballus) (UniProt P02791); assay: qHTS Validation Assay for Identification of Novel General Anesthetics (AID 2323); settings: horse apoferritin, anesthetic-site fluorescent probe displacement; series mostly up to 76.9 µM
# Ferritin light chain (Equus caballus), sequence (P02791 2-175 limits assumed): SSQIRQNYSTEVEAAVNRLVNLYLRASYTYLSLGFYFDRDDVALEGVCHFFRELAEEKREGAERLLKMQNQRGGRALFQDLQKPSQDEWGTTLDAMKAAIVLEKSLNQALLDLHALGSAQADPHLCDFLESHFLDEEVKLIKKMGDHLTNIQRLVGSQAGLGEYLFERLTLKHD
# Summary of the method: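 Competitive displacement of the profluorescent anesthetic 1-AMA (50% saturated, PBS) from 10 uM apoferritin, 10 min, room temperature. Activity is normalized 380/535 nm fluorescence; concentration-response fitted with a four-parameter Hill equation.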
# [11] = biological target: ATP-dependent DNA helicase Q1 (Homo sapiens) (UniProt P46063); assay: qHTS Validation Assay for Inhibitors of RecQ-Like Dna Helicase 1 (RECQ1) (AID 2353); settings: recombinant RECQ1 helicase DNA unwinding assay; series mostly up to 25.6 µM
# ATP-dependent DNA helicase Q1 (Homo sapiens), sequence (P46063 whole entry, looked up): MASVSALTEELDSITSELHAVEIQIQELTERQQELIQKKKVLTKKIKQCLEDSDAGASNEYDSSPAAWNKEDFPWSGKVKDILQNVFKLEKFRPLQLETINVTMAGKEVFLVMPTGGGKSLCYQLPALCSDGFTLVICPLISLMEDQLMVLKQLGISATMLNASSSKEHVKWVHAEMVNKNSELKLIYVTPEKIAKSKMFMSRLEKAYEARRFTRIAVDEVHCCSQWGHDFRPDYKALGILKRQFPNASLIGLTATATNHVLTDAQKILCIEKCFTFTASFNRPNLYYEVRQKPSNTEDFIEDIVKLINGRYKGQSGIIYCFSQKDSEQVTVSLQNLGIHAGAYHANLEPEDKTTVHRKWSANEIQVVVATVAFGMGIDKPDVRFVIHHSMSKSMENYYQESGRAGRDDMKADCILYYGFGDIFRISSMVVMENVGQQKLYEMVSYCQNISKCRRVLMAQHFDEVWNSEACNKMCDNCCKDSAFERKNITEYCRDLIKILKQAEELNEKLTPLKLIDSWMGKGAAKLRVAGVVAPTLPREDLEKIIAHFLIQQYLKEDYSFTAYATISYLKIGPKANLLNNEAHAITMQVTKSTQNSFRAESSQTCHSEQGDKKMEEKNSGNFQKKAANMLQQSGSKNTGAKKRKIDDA
# Summary of the method: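 RECQ1T1 50 nM; forked duplex (20 bp + 30-nt ss tails) 200 nM, ATP 2 mM final; pH 8.0, 2 mM MgCl2, 2.5 ug/ml poly(dI-dC); 15 min compound preincubation; discontinuous kinetic read over 2 h at RT.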
# [12] = Cytometric Cell-Based qHTS for Inhibitors of the mTORC1 Signaling Pathway in MEF (Tsc2-/-, p53-/-) Cells (AID 2660); settings: mTORC1 pathway cytometry; series mostly up to 38.3 µM;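 note: Tsc2 and p53 null MEFs carrying empty vector with compound for 24 h; percent of cells above a phospho-rpS6 to PI ratio cutoff in each well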
# Summary of the method: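 Percent of cells positive for normalized phospho-S6 staining is reported, with the cutoff set from rapamycin (7.5 nM) versus DMSO wells. Tsc2-/-, p53-/- MEFs received compound for 24 hrs.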
# [13] = High Content Imaging Cell-Based qHTS for Inhibitors of the mTORC1 Signaling Pathway in MEF Cells (AID 2667); settings: series mostly up to 38.3 µM;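 note: Tsc2-/- p53-/- MEFs stably re-expressing wild-type Tsc2 exposed 24 h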
# Summary of the method: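 Read-out is the share of phospho-rpS6-positive cells per well, from Hoechst-normalized Alexa-488 Ser235/236 staining imaged on IN Cell. Cells: WT Tsc2-expressing Tsc2-/-, p53-/- MEFs exposed to compound for 24 hrs.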
# [14] = Cytometry Cell-Based qHTS for Inhibitors of the mTORC1 Signaling Pathway in MEF cells (AID 2668); settings: mTORC1 pathway readout; series mostly up to 38.3 µM;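 note: Tsc2-/- p53-/- mouse embryonic fibroblasts stably re-expressing wild-type Tsc2; percent cells positive for phospho-rpS6 Ser235/236 relative to propidium iodide stain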
# Summary of the method: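 Phospho-rpS6 (Ser235/236) immunofluorescence over PI signal, scored as % positive cells using thresholds from 7.5 nM rapamycin and DMSO wells, after 24 h compound exposure of WT-Tsc2-rescued Tsc2-/-, p53-/- MEFs. PI cell count recorded for viability.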
# [15] = Validation screen for small molecules that induce DNA re-replication in MCF 10A normal breast cells (AID 463097); settings: MCF 10A cells, DNA re-replication phenotype imaging; series mostly up to 46.1 µM; note: nearly all actives have a fitted effect of over 60% in size
# Summary of the method: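 Read-out is Hoechst total nuclear intensity by fluorescence scanning imager, flagging increased high-DNA-content nuclei. Compounds were incubated with MCF 10A cells for 48 hr (37 C, 5% CO2) before 40 min staining.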
# [16] = biological target: Endonuclease 4 (Escherichia coli (strain K12)) (UniProt P0A6C1); assay: Counterscreen for APE1 Inhibitors: qHTS Validation Assay for Inhibitors of Endonuclease IV (AID 1708); settings: E. coli endonuclease IV, DNA cleavage fluorescence; series mostly up to 57.1 µM
# Summary of the method: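 Read-out: fluorescence rise (ex 525/em 598 nm) from incision of a TAMRA/BHQ-2 double-stranded THF abasic-site substrate (50 nM), measured kinetically; third-minus-first read difference gave reaction progress. Enzyme 2 nM.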
# [17] = qHTS for differential inhibitors of proliferation of Plasmodium falciparum line GB4 (AID 1816); settings: Potency: Plasmodium falciparum GB4 proliferation inhibition; series mostly up to 28.7 µM;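 note: parasite growth measured after 72 h incubation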
# [18] = qHTS for differential inhibitors of proliferation of Plasmodium falciparum line W2 (AID 1883); settings: Potency: Plasmodium falciparum W2 proliferation inhibition; series mostly up to 28.7 µM;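 note: parasites grown with compound for 72 h before lysis and staining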
# [19] = measured here: cell count channel max response
# [20] = measured here: lipid channel max response
compound,measurement,setting,value
CCCCCCCCCCCC1=C(O)C(=O)C=C(O)C1=O,"activity change, negative = inhibition",[1]; at 57.5 µM (top of the series),11.6% (inactive) and 5.79% (inactive)
same,max response,[1]; [19],14.8% and -11.9%
same,max response,[1]; [20],24.3% and -12.6%
CC(C)[C@H](CO)Nc1nc(Nc2ccc(C(=O)O)c(Cl)c2)c2ncn(C(C)C)c2n1,"activity change, negative = inhibition",[1]; at 57.5 µM (top of the series),6.65% (inactive)
same,max response,[1]; [19],12.5%
same,max response,[1]; [20],19.1%
O=C1NCC2(CCN(CCc3ccccc3)CC2)O1,"activity change, negative = inhibition",[1]; at 25.7 µM (top of the series),-2.42% (inactive)
same,"activity change, negative = inhibition",[1]; at 57.5 µM (top of the series),11.9% (inactive) and -0.152% (inactive)
same,max response,[1]; [19],-3.3% and 25.9% and -24.6%
same,max response,[1]; [20],-4.45% and 48.5% and -24.1%
same,outcome,[2],inactive
same,outcome,[3],inactive
same,Potency,[4],inactive
same,Potency,[5],inactive
same,Potency,[6],inactive
same,Potency,[7],inactive
same,Potency,[8],inactive
same,outcome,[9],inactive
same,outcome,[10],inactive
same,outcome,[11],inactive
same,outcome,[12],inactive
same,outcome,[13],inactive
same,Potency,[14],inactive
same,Potency,[15],inactive
NCCS,"activity change, negative = inhibition",[1]; at 57.5 µM (top of the series),0.57% (inactive)
same,max response,[1]; [19],-11.3%
same,max response,[1]; [20],-9.57%
same,outcome,[2],inactive
same,outcome,[3],inactive
same,outcome,[16],inactive
same,Potency,[4],inactive
same,Potency,[17],inactive
same,Potency,[5],inactive
same,Potency,[6],inactive
same,Potency,[7],inactive
same,Potency,[18],inactive
same,Potency,[8],inactive
same,outcome,[10],inactive
same,outcome,[11],inactive
same,outcome,[12],inactive
same,outcome,[13],inactive
same,Potency,[14],inactive
same,Potency,[15],inactive
COCCCCC(=NOCCN)c1ccc(C(F)(F)F)cc1,"activity change, negative = inhibition",[1]; at 25.7 µM (top of the series),0.501% (inactive)
same,max response,[1]; [19],5.99%
same,max response,[1]; [20],5.1%
c1ccc2c(Cc3c[nH]c4ccccc34)c[nH]c2c1,"activity change, negative = inhibition",[1]; at 57.5 µM (top of the series),12.9% (inactive)
same,max response,[1]; [19],7.31%
same,max response,[1]; [20],20.3%
CC(=O)c1ccc(S(=O)(=O)NC(=O)NC2CCCCC2)cc1,"activity change, negative = inhibition",[1]; at 25.7 µM (top of the series),-0.412% (inactive)
same,"activity change, negative = inhibition",[1]; at 57.5 µM (top of the series),2.09% (inactive)
same,max response,[1]; [19],-7.61% and -6.03%
same,max response,[1]; [20],-6.16% and -3.34%
same,outcome,[2],inactive
same,outcome,[3],inactive
same,outcome,[16],inactive
same,Potency,[4],inactive
same,Potency,[17],inactive
same,Potency,[5],inactive
same,Potency,[6],inactive
same,Potency,[7],inactive
same,Potency,[18],inactive
same,Potency,[8],inactive
same,outcome,[10],inactive
same,outcome,[11],inactive
same,outcome,[12],inactive
same,outcome,[13],inactive
same,Potency,[14],inactive
same,Potency,[15],inactive
C[C@@H](O)[C@H]1C(=O)N2C(C(=O)O)=C(S[C@@H]3CN[C@H](C(=O)N(C)C)C3)[C@H](C)[C@H]12,"activity change, negative = inhibition",[1]; at 25.7 µM (top of the series),-1.28% (inactive)
same,max response,[1]; [19],-4.15%
same,max response,[1]; [20],-5.75%
